SMN2 splice enh – SMN2 splice variant enhancement; HEK293 SMN2-luciferase splicing reporter, luminescence, 30-36 h; Potency, µM (top dose mostly 46.1 µM), inactives show at the top dose activity change, positive = activation, actives largely listed as activators; 210,000 compounds, 2.8% hits; note: % of control where 0% means no effect; nearly all actives have a fitted effect of over 55% in size
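HEK293 cells carry an SMN2 minigene-luciferase reporter in which exon 7 inclusion puts luciferase in frame. Cells were seeded at 2000 cells/well, attached for 10-12 hours, then exposed to compounds for 30-36 hours at 37C before ONE-Glo luminescence.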
Rab9 prom act – activators of Rab9 promoter | Huh7 Rab9 promoter-luciferase reporter, luminescence, 24 h | Potency, µM (top dose mostly 9.22 µM), for the others: at the top dose activation, negative = inhibition, usual class: activators | 320,000 compounds, 2.8% hits; note: % of control where 0% means no effect; nearly all actives have a fitted effect of over 60% in size
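Using Huh7 cells stably transfected with Rab9 promoter–luciferase, compounds were incubated 24 h at 37 °C, 5% CO2; luciferase luminescence was read 10 min after reagent addition.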
ELG1 genotox – induces genotoxicity in HEK293T cells with luciferase-tagged ELG1; HEK293T ELG1-luciferase reporter, luminescence, 16 h; Potency, µM (top dose mostly 46 µM), for the others: at the highest dose activity change, positive = activation, most hits filed as activators; 330,000 compounds, 1.3% hits; note: % of control where 0% means no effect; nearly all actives have a fitted effect of over 60% in size
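Genotoxicity was scored as increased ELG1-luciferase reporter signal, measured by ONE-Glo luminescence (30 min, room temperature). Compound or vehicle exposure of the HEK293T reporter cells lasted 16 hr at 37°C.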
FLuc counter – firefly luciferase modulation, counter-screen for miR-21 project; AID 588342; purified FLuc, Km substrates, luminescence inhibition; P08659; 360,000 compounds, 6.9% hits; Potency, µM (series often up to 57.5 µM), for the others: top-dose activity change, negative = inhibition, actives largely listed as inhibitors;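 note: plate controls were vehicle for no effect and reference inhibitor for full effect; nearly all actives have a fitted effect of over 55% in size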
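Purified P. pyralis luciferase (10nM final) with 10uM D-luciferin and 10uM ATP (Km levels) in 50mM Tris acetate pH 7.5, 10mM Mg acetate, 0.01% Tween-20, 0.05% BSA; qHTS 6-point titration, ~60 µM downward; luminescence read.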
ELG1 DNA repair – blocks ELG1-dependent DNA repair in HEK293T cells; HEK293T ELG1-luciferase reporter, luminescence, 16 h; DNA damage induced by 5-fluorouridine; Potency, µM (series often up to 46.1 µM), without a hit: top-dose activity change, negative = inhibition, most hits filed as inhibitors; 330,000 compounds, 2.3% hits; AID 504467; note: % is set by controls: 0 for no effect and ±100 for the full control effect; nearly all actives have a fitted effect of over 55% in size
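Luminescence from the luciferase reporter, measured 30 min after ONE-Glo reagent at room temperature, was the read-out. Beforehand, 2,000 cells per well were exposed for 16 hr at 37 °C to 5-fluorouridine together with compound or vehicle.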
NPC1 promoter act – NPC1 promoter activation | Huh7 NPC1 promoter luciferase reporter, 24 h | Potency, µM (highest dose often 9.22 µM), without a hit: at the top dose activation, hits mostly activators | 320,000 compounds, 2.4% hits | AID 485313; note: % of control where 0% means no effect; nearly all actives have a fitted effect of over 60% in size
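Stable NPC1-promoter luciferase Huh7 line; cpd (DMSO) 24 h, 37 °C, 5% CO2; Amplite luciferase reagent 10 min RT; luminescence readout. qHTS format.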
ELG1 FLuc counter – luciferase inhibition in cell-free luciferin readout for ELG1 hits | shares compounds with ELG1 DNA repair | cell-free firefly luciferase luminescence counter-screen, ViewLux | Potency, µM (series often up to 46.1 µM), for inactives: at the highest dose activity change, negative = inhibition, actives largely listed as inhibitors | 350 compounds, 3% hits | AID 624247; note: % is set by controls: 0 for no effect and ±100 for the full control effect
ELG1-Luc inh – human ELG1 repair inhibition, luciferase-tagged ELG1 confirmation | 670 compounds, 68% hits | shares compounds with ELG1 DNA repair | Potency, µM (top dose mostly 46.1 µM), inactives show at the top dose activity change, negative = inhibition, actives largely listed as inhibitors | AID 624248 | HEK293T ELG1-luciferase levels, luminescence; cells co-treated with 5-fluorouridine; note: % is set by controls: 0 for no effect and ±100 for the full control effect; nearly all actives have a fitted effect of over 55% in size
ELG1 MMS Luc – MMS-stimulated human ELG1 repair inhibition, confirmed; HEK293T luciferase-tagged ELG1 level, MMS stimulated; Potency, µM (doses to about 46.1 µM), inactives show at the top dose activity change, negative = inhibition, hits mostly inhibitors; 670 compounds, 53% hits; shares compounds with ELG1 DNA repair; note: % is set by controls: 0 for no effect and ±100 for the full control effect; nearly all actives have a fitted effect of over 60% in size
ELG1 5FU viab – confirmation of ELG1 repair inhibitors: viability with 5FU | shares compounds with ELG1 DNA repair | cell viability with 5-FU, ELG1-dependent repair | Potency, µM (titrated, usually from 46.1 µM), for inactives: at the highest dose activity change, negative = viability loss, usual class: cytotoxic | 670 tested, under 10 active | AID 624250;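 note: ELG1-luc HEK293T cells cotreated with 5-fluorouridine at 10 µM final; viability measured 16 h after compound addition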
ELG1 MMS viab – confirmation of ELG1 repair inhibitors: viability with MMS. shares compounds with ELG1 DNA repair. Cell viability with MMS, ELG1-dependent DNA repair. Potency, µM (doses to about 46.1 µM), for inactives: at the highest dose activity change, negative = viability loss, most hits filed as cytotoxic. 670 compounds, 33% hits. AID 624251;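 note: ELG1-luc HEK293T cells co-treated with 10 µM MMS; viability read 16 h after compound addition; % is set by controls: 0 for no effect and ±100 for the full control effect; nearly all actives have a fitted effect of over 60% in size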
Cell viab unstim – counter-screen for ELG1 repair inhibitors: unstimulated cell viability; AID 624252; 900 compounds, 8% hits; shares compounds with ELG1 DNA repair; Potency, µM (highest dose often 45.9 µM), for the others: at the top dose activity change, negative = loss of viability, hits mostly cytotoxic; cell viability counter-screen, unstimulated, luminescence;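 note: compound exposure lasted 16 hours before reading; % is set by controls: 0 for no effect and ±100 for the full control effect; nearly all actives have a fitted effect of over 55% in size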
FLuc enzyme – counter-screen for ELG1 repair inhibitors: firefly luciferase inhibition. shares compounds with ELG1 DNA repair. purified firefly luciferase, luminescence counter-screen. Potency, µM (series often up to 57.5 µM), for inactives: top-dose activity, negative = inhibition, hits mostly inhibitors. 350 compounds, 10% hits. AID 624253; note: % is set by controls: 0 for no effect and ±100 for the full control effect
* marks the source's active call; other numbers are inactive results; [ ] = dose if it differs, or a comment. The list is not random: actives were taken first. Their share in the collection is about 9.3%. Calls come from the whole dose curve; as a rule, active = well fitted curve in the direction sought with a large enough effect; inconclusive = small, poorly fitted or top-dose-only effect, or another doubt; inactive = no such curve, though single readings can be large; an effect the other way counts as inactive or inconclusive. Potency is the fitted concentration of half-maximal effect.

CC/C(=N\Nc1cccc2ccccc12)c1c(O)[nH]c(=O)[nH]c1=O was read as SMN2 splice enh -9%, Rab9 prom act 1%, ELG1 genotox 0%, FLuc counter inconclusive, ELG1 DNA repair inconclusive and NPC1 promoter act -1%.
For C=C1[C@H]2CC[C@H]3[C@]4(C)C[C@H](O[C@@H]5OC(CO)[C@@H](OSOOO)[C@H](OS(=O)(=O)O)[C@H]5OC(=O)CC(C)C)C[C@@H](C(=O)O)[C@H]4CC[C@]3(C2)[C@H]1O (stereo not given in full) the results were ELG1 genotox 4% and ELG1 DNA repair 0%.
`NS(=O)(=O)c1ccc(-c2ccc(C=C3C(=O)NC(=O)NC3=O)o2)cc1` gave Rab9 prom act -3%, ELG1 genotox 4%, FLuc counter inconclusive, ELG1 DNA repair 19% and NPC1 promoter act 4%.
For CCOc1cccc(=NC2CCCCC2)c2c(C)n(C)c(C)c12 the results were Rab9 prom act -50%, ELG1 genotox -8%, FLuc counter -6%, ELG1 DNA repair 4.6µM*, NPC1 promoter act -35%, ELG1-Luc inh inconclusive, ELG1 MMS Luc 7.9µM*, ELG1 5FU viab inconclusive, ELG1 MMS viab 7.9µM* and Cell viab unstim inconclusive.
`COc1ccc(C[C@H]2NC[C@H](O)[C@H]2OC(C)=O)cc1` gave SMN2 splice enh -74%, ELG1 FLuc counter 0.013µM*, ELG1-Luc inh 0.056µM*, ELG1 MMS Luc 0.025µM*, ELG1 5FU viab -12%, ELG1 MMS viab 0.05µM*, Cell viab unstim 0.011µM* and FLuc enzyme -2%.
For CCCCN=C[C@]12CCC(O)CC1(O)CCC1[C@@H]2CC[C@]2(C)[C@H](C3C=CC(=O)O3)CCC12O (stereo not given in full) the results were Rab9 prom act -49%, ELG1 genotox -23%, FLuc counter 0%, ELG1 DNA repair 1µM*, NPC1 promoter act -52%, ELG1 FLuc counter inconclusive, ELG1-Luc inh 1.6µM*, ELG1 MMS Luc 0.89µM*, ELG1 5FU viab inconclusive, ELG1 MMS viab 2µM*, Cell viab unstim 0.63µM* and FLuc enzyme -3%.
For C=C(C)[C@@]12OC3(c4ccccc4)O[C@@H]1[C@@H]1[C@@H]4O[C@]4(CO)[C@@H](O)[C@]4(O)C(=O)C(C)=C[C@H]4[C@@]1(O3)[C@H](C)[C@H]2OC(=O)/C=C/C=C/c1ccccc1 the results were ELG1 FLuc counter 72%, Cell viab unstim inconclusive and FLuc enzyme 0%.
For Cc1cccc(C)c1NC(=O)c1cccn(Cc2ccc3c(c2)OC(F)(F)O3)c1=O the results were SMN2 splice enh -15%, Rab9 prom act -3%, ELG1 genotox -7%, FLuc counter 0%, ELG1 DNA repair inconclusive and NPC1 promoter act -1%.
For CC(C(=O)c1ccc2ccccc2c1)N1CCCCC1 (stereo not given) the results were SMN2 splice enh -13%, Rab9 prom act -5%, ELG1 genotox -2%, FLuc counter 0%, ELG1 DNA repair 13% and NPC1 promoter act -7%.
Screening c1ccc2ncccc2c1 returned SMN2 splice enh -4%, ELG1 genotox 1% and ELG1 DNA repair 17%.
For CCN1CCN(c2ccc(NC(C)=O)cc2Cl)CC1 the results were SMN2 splice enh 1%, Rab9 prom act -4%, ELG1 genotox 1%, FLuc counter -2%, ELG1 DNA repair -4% and NPC1 promoter act 0%.
`O=C(COc1ccccc1Cl)N1CCN(CCc2ccncc2)CC1` gave FLuc counter 0%.
`CC1C(OC(=O)CCC(=O)NC(C)(C)CO)O[C@H]2OC3(C)CC[C@H]4[C@H](C)CCC1C24OO3` (stereo not given in full) gave Rab9 prom act -16%, ELG1 genotox -10%, FLuc counter 0%, ELG1 DNA repair 1.2µM*, NPC1 promoter act -18%, ELG1-Luc inh inconclusive, ELG1 MMS Luc inconclusive, ELG1 5FU viab -5%, ELG1 MMS viab inconclusive and Cell viab unstim inconclusive.
O=C1NC(=O)N(c2ccc(Br)cc2)C(=O)/C1=C/c1ccsc1 was read as Rab9 prom act 0%, ELG1 genotox 0%, FLuc counter inconclusive, ELG1 DNA repair inconclusive and NPC1 promoter act -8%.
O=C(CCl)c1ccc(O)c(O)c1 was read as Cell viab unstim -9%.
